# Assay results: PubChem BioAssay (NCATS)
# Records with an inconclusive call do not appear. Active and inactive are the calls of the source. Calls follow the shape of the full dose curve. Peptide text beside a SMILES is read from it. * marks the point of attachment. Cbz = O=C(OCc1ccccc1)*; CH2Cl = ClC*
# Legend:
# [1] = Confirmatory qHTS for VERO E6 Cytotoxicity Assay: Counterscreen for SARS-CoV-2 CPE Assay (AID 1508605); details: cell viability luminescence; series mostly up to 20 µM; also: nearly all actives have a fitted effect of over 60% in size
# [2] = Confirmatory qHTS for activators (rescue) of SARS-CoV-2 Cytopathic Effect (CPE) (AID 1508606); details: Vero E6 SARS-CoV-2 CPE rescue, viability luminescence; series mostly up to 20 µM; also: nearly all actives have a fitted effect of over 70% in size
# [3] = Cytotoxicity counterscreen for inhibitors of SARS-CoV-2 cell entry (AID 1645845); details: cell viability (SARS-CoV-2 entry assay cells); series mostly up to 57.1 µM; also: nearly all actives have a fitted effect of over 50% in size
# Method in brief: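 48 h compound treatment (after 1 h preincubation), HEK293-ACE2 cells, 37 C/5% CO2; ATP luminescence endpoint; normalized to cell wells and media blanks.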
# [4] = Primary qHTS to identify inhibitors of SARS-CoV-2 cell entry (AID 1645846); details: SARS-CoV-2 pseudovirus cell entry assay, luminescence; activity change, negative = inhibition: at 57.1 µM (top of the series) unless noted; also: nearly all actives have a fitted effect of over 45% in size
# Method in brief: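 Entry measured by luciferase signal 48 h after adding SARS-CoV-2-S pseudotyped MLV particles to HEK293-ACE2 cells preincubated 1 h with compounds. Normalisation: bald particles and spike particles.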
# [5] = Confirmatory qHTS to identify inhibitors of SARS-CoV-2 cell entry (AID 1645844); details: SARS-CoV-2 pseudotyped particle cell entry, luciferase; series mostly up to 57.2 µM; also: nearly all actives have a fitted effect of over 45% in size
# Method in brief: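 Luminescence from a luciferase reporter, read 48 hr after pseudotyped-particle addition, gives entry signal, normalised to spike-bearing PP wells and bald PP lacking fusion protein wells. Cells are Expi293F stably expressing human ACE2, compound-pretreated 1 hr.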
# [6] = VSVG counterscreen qHTS to identify inhibitors of SARS-CoV-2 cell entry (AID 1645847); details: VSV-G pseudotyped particle entry, luciferase; series mostly up to 57.2 µM; also: nearly all actives have a fitted effect of over 65% in size
# Method in brief: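 Luminescence read after 48 h infection at 37 C with VSV-G-pseudotyped MLV particles, following 1 h compound exposure of Expi293F cells stably expressing human ACE2; scaled between bald particle and VSV-G particle wells.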
# Potency is read from the fitted curve at half-maximal effect.
structure (smiles),measurement,setting,value
CCCN1CCN(c2ccc(C(=O)NC3(C(=O)NCC#N)CCCCC3)cc2)CC1,Potency,[1],inactive
same,Potency,[2],1 µM (active)
same,Potency,[3],inactive
CCOc1ccc(-c2nc(-c3cccc4c3CCC4NCCO)no2)cc1OCC (stereo not drawn),Potency,[1],inactive
same,Potency,[2],11.2 µM (active)
CCC[C@@H](NC(=O)N1C(=O)C(CC)(CC)[C@@H]1Oc1ccc(C(=O)N2CCN(C)CC2)cc1)c1ccc2c(c1)OCO2,Potency,[1],inactive
same,Potency,[2],11.2 µM (active)
Cc1cc(C)c(CNC(=O)c2cc(-c3ccc(N4CCN(C)CC4)nc3)cc3c2c(C)cn3C(C)C)c(=O)[nH]1,Potency,[1],inactive
same,Potency,[2],10 µM (active)
same,"activity change, negative = inhibition",[4],-89.9%
COc1cc2nc(N3CCCCC3)nc(NC3CCN(C)CC3)c2cc1OC,Potency,[1],10 µM (active)
same,Potency,[2],3.55 µM (active)
CCC(CC)COC(=O)[C@H](C)N[P@](=O)(OC[C@H]1O[C@@](C#N)(c2ccc3c(N)ncnn23)[C@H](O)[C@@H]1O)Oc1ccccc1,Potency,[1],inactive
same,Potency,[2],10 µM (active)
CC(=O)c1c(OCCN2CCCCC2)c(OCCC(C)c2ccc(F)cc2)c2oc(C)nc2c1C (stereo not drawn),Potency,[1],inactive
same,Potency,[2],10 µM (active)
CC/C(=C(/CC)c1ccc(O)c(CN(CC)CC)c1)c1ccc(O)c(CN(CC)CC)c1,Potency,[1],inactive
same,Potency,[2],8.91 µM (active)
CC[C@H](NC(=O)[C@H](CS(=O)(=O)CC1CC1)N[C@@H](c1ccc(F)cc1)C(F)(F)F)C(=O)C(=O)NC1CC1,Potency,[1],inactive
same,Potency,[2],0.112 µM (active)
same,Potency,[5],1.08 µM (active)
same,Potency,[3],inactive
same,Potency,[6],10.8 µM (active)
CC(C)C[C@H](NC(=O)CNC(=O)OCc1ccccc1)C(=O)N[C@@H](Cc1ccccc1)C(=O)CCl (Cbz-Gly-Leu-Phe-CH2Cl),Potency,[1],inactive
same,Potency,[2],1 µM (active)
O=C1Nc2nc(-c3c(O)cccc3OCC3CC3)cc([C@@H]3CCCNC3)c2CO1,Potency,[1],inactive
same,Potency,[2],11.2 µM (active)
same,"activity change, negative = inhibition",[4],-96.7%
CCN(CC)CCCS(=O)(=O)N[C@H](CCc1ccccc1)c1nc(Cc2ccc(Br)cc2)no1,Potency,[1],inactive
same,Potency,[2],11.2 µM (active)
CN(C)c1nc(NC2CCC(NCCc3ccc(Br)cc3OC(F)(F)F)CC2)nc2ccccc12 (stereo not drawn),Potency,[1],3.98 µM (active)
same,Potency,[2],inactive
C[C@H](NC(=O)[C@H](Cc1ccccc1)NC(=O)OCc1ccccc1)C(=O)CF,Potency,[1],inactive
same,Potency,[2],0.126 µM (active)
CNCc1ccc(-c2cc(-c3nc(-c4ccc(S(=O)(=O)C(C)C)cc4)cnc3N)on2)cc1,Potency,[1],11.2 µM (active)
same,Potency,[2],1.78 µM (active)
same,Potency,[3],inactive
same,"activity change, negative = inhibition",[4],-25.7%
Cc1nnc(-c2ccc(-c3ccc(C(=O)Nc4ccc(O)c(N5CCN(C)CC5)c4)cc3)c(C)c2)o1,Potency,[1],inactive
same,Potency,[2],8.91 µM (active)
CONC(=O)Nc1ccc(-c2sc3c(c2CN(C)Cc2ccccc2)c(=O)n(-c2ccccc2)c(=O)n3Cc2c(F)cccc2F)cc1,Potency,[1],inactive
same,Potency,[2],inactive
same,Potency,[3],inactive
Nc1ncnc2c1c(-c1ccc(Oc3ccccc3)cc1)nn2[C@@H]1CCCNC1,Potency,[1],8.91 µM (active)
same,Potency,[2],inactive
C=CC(C)(C)c1[nH]c2ccccc2c1C1=C(O)C(=O)C(c2c[nH]c3c(CC=C(C)C)cccc23)=C(O)C1=O,Potency,[1],3.98 µM (active)
same,Potency,[2],inactive
CN1CCN(c2ccc(C(=O)Nc3n[nH]c4ccc(Cc5cc(F)cc(F)c5)cc34)c(NC3CCOCC3)c2)CC1,Potency,[1],3.55 µM (active)
same,Potency,[2],inactive
same,Potency,[3],31.6 µM (active)
same,Potency,[4],28.2 µM (active)
CN(C)CCN(Cc1ccc(-c2ccc(CNCCc3ccccc3)cc2)cc1)C(=O)CCC1CCCC1,Potency,[1],3.98 µM (active)
same,Potency,[2],inactive
